According to the supplement of paper PMC11732987, “Enantioselective OTUD7B fragment discovery through chemoproteomics screening and high-throughput optimisation” (Communications Chemistry, 2025):

Experiments:
Assay in all cases: log2 ratio of Biotin-Ahx-Ub-VS probe labelling (fragment/DMSO); higher = less target engagement (more negative = stronger competition), active = hit call of the paper (q ≤ 0.05, log2 ratio ≤ -1)
Conditions in all cases: compound concentration: 200 uM; treatment time: 3 h
USP42 = biological target: T1, USP42 (UniProt Q9H9J4)
T1 sequence (whole entry): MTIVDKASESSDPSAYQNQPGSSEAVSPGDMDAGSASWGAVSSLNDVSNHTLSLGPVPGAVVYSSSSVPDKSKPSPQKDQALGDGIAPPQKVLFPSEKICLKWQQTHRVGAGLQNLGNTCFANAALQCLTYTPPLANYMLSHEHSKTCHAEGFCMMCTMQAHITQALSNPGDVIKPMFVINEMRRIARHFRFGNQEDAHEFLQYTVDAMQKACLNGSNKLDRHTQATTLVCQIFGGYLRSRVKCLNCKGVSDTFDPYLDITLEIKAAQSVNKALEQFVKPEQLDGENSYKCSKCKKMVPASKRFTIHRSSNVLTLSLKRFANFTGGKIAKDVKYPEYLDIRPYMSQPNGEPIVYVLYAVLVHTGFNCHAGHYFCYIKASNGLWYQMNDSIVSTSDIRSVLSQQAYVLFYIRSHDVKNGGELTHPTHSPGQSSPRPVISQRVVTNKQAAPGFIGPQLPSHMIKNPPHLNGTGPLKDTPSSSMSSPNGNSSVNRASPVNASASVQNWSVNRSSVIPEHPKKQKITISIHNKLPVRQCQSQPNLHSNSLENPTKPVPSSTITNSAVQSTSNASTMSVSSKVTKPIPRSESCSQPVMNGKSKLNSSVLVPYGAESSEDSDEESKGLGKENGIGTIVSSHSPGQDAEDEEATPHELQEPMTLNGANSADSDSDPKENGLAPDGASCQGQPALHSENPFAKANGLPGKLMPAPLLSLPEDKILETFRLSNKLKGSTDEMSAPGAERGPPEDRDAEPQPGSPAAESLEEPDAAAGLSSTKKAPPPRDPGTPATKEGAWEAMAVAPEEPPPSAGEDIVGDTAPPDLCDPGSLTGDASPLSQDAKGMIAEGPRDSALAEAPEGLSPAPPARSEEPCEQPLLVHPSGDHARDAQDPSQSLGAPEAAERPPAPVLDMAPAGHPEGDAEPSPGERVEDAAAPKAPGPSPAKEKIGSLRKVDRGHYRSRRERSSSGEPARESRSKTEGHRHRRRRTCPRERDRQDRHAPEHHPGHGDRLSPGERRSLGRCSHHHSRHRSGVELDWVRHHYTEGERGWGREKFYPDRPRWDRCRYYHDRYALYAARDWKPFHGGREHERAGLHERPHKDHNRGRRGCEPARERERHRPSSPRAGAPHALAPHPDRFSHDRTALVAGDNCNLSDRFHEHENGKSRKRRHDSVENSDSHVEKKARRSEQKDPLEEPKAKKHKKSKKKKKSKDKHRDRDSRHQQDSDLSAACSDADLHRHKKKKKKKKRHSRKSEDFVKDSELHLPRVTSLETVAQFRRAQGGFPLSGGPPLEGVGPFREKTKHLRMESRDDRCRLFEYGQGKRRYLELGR
Summary of the method: (§1)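 Triplicate samples of HEK293T lysate, 495 µg each, received fragment at 200 µM or vehicle for 3 h, followed by Biotin-Ahx-Ub-VS (0.5 µM final) for 1 h. After NeutrAvidin enrichment of labelled DUBs and LysC/trypsin digestion, peptides were run by diaPASEF LC-MS/MS. The values are average log2 fragment/vehicle ratios from global-median-normalised Spectronaut label-free quantities, tested by unpaired t-test on proteins having ≥2 unique peptides.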

USP46 = USP46 (UniProt P62068)
Summary of the method: as §1

USP47 = biological target: T2, USP47 (UniProt Q96K76)
T2 sequence (whole entry): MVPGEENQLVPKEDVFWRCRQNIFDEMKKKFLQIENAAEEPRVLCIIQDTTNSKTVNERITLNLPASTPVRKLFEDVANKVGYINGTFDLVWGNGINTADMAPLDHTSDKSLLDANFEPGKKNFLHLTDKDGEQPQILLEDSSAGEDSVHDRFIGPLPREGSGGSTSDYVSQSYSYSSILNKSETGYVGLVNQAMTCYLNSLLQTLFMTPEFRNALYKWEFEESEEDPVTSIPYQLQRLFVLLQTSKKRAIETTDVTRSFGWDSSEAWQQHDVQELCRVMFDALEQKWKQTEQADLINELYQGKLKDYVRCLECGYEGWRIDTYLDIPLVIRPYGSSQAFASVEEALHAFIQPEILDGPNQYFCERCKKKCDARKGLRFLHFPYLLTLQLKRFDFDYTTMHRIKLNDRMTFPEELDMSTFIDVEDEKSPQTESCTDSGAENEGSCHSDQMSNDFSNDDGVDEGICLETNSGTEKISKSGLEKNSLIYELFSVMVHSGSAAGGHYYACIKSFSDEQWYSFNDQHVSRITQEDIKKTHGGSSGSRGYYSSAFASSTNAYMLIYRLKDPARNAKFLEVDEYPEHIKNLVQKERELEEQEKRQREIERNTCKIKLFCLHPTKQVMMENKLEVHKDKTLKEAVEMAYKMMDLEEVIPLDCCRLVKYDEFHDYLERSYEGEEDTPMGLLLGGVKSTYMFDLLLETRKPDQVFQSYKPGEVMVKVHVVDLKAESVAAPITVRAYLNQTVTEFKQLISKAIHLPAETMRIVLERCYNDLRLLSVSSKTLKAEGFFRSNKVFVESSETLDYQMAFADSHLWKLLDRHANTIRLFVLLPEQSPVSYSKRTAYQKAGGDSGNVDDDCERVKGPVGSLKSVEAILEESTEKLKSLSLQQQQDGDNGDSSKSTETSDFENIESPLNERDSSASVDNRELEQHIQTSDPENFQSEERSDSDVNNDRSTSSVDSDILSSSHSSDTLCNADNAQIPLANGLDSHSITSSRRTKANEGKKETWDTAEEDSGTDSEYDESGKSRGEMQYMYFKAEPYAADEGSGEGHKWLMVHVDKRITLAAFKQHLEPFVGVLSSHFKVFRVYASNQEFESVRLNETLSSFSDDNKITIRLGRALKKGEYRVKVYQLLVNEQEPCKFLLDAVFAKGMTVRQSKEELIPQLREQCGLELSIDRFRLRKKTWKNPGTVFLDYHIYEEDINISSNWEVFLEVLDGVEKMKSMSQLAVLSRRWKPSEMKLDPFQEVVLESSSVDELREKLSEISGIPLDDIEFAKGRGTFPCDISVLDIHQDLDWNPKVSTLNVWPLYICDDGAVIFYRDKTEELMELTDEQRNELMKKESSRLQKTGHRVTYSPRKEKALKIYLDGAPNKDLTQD
Summary of the method: as §1

USP48 = biological target: T3, USP48 (UniProt Q86UV5)
T3 sequence (whole entry): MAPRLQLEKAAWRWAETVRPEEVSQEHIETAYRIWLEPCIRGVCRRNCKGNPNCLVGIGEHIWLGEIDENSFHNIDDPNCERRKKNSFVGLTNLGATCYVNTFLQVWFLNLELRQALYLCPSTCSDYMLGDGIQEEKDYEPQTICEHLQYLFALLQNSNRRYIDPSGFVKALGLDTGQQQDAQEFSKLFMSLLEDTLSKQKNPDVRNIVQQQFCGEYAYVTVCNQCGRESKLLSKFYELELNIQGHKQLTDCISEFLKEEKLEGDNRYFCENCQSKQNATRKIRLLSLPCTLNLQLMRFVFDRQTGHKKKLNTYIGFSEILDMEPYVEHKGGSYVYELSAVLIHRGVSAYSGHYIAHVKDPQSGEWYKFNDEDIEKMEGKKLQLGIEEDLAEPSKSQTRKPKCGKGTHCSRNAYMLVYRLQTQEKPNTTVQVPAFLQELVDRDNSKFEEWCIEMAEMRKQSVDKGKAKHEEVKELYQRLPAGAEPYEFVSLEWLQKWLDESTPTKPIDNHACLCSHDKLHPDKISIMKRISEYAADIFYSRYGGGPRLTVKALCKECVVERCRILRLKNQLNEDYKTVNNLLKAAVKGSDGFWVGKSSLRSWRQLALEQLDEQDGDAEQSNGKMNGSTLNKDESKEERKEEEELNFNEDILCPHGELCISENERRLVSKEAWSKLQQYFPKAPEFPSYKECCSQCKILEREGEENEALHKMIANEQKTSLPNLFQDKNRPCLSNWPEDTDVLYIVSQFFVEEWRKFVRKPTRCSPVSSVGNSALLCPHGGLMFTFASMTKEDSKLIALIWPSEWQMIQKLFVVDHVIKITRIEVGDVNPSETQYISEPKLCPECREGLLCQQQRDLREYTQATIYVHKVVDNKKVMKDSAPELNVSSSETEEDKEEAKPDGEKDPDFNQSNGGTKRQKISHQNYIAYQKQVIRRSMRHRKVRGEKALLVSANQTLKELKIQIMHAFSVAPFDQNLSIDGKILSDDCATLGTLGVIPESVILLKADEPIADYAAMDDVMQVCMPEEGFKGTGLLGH
Summary of the method: as §1

USP5 = biological target: T4, USP5 (UniProt P45974)
T4 sequence (whole entry): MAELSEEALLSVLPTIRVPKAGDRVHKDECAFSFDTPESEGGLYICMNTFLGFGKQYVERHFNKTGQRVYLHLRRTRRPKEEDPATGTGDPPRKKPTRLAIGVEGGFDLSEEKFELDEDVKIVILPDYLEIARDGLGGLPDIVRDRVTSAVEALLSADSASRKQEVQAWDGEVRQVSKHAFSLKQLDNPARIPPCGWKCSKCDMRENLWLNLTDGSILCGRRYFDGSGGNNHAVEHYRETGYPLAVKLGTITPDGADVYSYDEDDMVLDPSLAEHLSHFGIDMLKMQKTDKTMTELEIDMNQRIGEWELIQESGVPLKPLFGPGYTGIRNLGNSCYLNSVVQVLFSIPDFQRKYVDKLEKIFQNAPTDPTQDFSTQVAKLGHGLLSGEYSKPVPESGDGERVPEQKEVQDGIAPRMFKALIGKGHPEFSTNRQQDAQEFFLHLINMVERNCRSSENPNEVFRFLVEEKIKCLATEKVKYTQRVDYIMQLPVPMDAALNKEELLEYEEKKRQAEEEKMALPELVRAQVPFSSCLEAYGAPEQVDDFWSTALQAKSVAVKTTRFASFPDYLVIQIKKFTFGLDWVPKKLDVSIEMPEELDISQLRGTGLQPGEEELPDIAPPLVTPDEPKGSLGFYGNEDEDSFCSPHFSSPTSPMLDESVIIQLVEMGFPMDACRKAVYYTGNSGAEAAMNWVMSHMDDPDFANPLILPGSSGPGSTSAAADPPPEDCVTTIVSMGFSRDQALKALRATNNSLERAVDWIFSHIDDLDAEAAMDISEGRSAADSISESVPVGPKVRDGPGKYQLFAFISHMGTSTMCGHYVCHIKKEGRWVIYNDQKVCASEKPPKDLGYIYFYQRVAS
Summary of the method: as §1

USP54 = USP54 (UniProt Q70EL1)
Summary of the method: as §1

USP7 = USP7 (UniProt Q93009)
Summary of the method: as §1

USP8 = biological target: T5, USP8 (UniProt P40818)
T5 sequence (whole entry): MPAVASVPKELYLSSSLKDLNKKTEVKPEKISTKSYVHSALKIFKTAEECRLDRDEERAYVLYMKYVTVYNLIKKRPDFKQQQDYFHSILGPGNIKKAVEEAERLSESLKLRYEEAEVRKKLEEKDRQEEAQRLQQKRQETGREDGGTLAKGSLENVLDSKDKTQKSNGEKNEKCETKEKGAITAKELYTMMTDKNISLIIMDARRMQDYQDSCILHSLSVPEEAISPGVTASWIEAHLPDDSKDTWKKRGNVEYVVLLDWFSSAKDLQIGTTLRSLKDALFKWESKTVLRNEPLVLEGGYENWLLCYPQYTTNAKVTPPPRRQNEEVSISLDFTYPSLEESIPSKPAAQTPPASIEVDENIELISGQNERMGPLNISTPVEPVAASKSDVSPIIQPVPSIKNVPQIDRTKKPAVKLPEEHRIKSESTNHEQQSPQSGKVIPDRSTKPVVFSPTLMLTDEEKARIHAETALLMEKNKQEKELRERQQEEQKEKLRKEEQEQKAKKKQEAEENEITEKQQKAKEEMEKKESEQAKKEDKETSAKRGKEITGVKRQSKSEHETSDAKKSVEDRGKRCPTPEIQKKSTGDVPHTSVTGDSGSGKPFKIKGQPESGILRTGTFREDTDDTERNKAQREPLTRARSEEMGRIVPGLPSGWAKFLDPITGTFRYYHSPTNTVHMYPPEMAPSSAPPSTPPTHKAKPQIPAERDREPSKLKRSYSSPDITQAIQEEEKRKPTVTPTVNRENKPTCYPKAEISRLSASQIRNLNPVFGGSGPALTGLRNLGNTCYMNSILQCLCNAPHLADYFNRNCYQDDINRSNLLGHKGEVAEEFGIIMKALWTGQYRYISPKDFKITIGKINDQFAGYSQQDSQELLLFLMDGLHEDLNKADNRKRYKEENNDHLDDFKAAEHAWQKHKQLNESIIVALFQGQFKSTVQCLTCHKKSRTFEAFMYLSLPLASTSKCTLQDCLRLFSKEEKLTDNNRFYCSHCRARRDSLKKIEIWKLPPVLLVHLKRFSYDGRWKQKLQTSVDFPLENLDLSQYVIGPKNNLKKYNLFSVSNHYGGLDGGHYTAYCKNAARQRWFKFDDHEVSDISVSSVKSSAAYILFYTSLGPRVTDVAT
Summary of the method: as §1

USP9X = USP9X (UniProt Q93008)
Summary of the method: as §1

UniProt O00487 = biological target: UniProt O00487
Summary of the method: as §1

Measured: log2 ratio of Biotin-Ahx-Ub-VS probe labelling

USP9X, sequence (Q93008 whole entry): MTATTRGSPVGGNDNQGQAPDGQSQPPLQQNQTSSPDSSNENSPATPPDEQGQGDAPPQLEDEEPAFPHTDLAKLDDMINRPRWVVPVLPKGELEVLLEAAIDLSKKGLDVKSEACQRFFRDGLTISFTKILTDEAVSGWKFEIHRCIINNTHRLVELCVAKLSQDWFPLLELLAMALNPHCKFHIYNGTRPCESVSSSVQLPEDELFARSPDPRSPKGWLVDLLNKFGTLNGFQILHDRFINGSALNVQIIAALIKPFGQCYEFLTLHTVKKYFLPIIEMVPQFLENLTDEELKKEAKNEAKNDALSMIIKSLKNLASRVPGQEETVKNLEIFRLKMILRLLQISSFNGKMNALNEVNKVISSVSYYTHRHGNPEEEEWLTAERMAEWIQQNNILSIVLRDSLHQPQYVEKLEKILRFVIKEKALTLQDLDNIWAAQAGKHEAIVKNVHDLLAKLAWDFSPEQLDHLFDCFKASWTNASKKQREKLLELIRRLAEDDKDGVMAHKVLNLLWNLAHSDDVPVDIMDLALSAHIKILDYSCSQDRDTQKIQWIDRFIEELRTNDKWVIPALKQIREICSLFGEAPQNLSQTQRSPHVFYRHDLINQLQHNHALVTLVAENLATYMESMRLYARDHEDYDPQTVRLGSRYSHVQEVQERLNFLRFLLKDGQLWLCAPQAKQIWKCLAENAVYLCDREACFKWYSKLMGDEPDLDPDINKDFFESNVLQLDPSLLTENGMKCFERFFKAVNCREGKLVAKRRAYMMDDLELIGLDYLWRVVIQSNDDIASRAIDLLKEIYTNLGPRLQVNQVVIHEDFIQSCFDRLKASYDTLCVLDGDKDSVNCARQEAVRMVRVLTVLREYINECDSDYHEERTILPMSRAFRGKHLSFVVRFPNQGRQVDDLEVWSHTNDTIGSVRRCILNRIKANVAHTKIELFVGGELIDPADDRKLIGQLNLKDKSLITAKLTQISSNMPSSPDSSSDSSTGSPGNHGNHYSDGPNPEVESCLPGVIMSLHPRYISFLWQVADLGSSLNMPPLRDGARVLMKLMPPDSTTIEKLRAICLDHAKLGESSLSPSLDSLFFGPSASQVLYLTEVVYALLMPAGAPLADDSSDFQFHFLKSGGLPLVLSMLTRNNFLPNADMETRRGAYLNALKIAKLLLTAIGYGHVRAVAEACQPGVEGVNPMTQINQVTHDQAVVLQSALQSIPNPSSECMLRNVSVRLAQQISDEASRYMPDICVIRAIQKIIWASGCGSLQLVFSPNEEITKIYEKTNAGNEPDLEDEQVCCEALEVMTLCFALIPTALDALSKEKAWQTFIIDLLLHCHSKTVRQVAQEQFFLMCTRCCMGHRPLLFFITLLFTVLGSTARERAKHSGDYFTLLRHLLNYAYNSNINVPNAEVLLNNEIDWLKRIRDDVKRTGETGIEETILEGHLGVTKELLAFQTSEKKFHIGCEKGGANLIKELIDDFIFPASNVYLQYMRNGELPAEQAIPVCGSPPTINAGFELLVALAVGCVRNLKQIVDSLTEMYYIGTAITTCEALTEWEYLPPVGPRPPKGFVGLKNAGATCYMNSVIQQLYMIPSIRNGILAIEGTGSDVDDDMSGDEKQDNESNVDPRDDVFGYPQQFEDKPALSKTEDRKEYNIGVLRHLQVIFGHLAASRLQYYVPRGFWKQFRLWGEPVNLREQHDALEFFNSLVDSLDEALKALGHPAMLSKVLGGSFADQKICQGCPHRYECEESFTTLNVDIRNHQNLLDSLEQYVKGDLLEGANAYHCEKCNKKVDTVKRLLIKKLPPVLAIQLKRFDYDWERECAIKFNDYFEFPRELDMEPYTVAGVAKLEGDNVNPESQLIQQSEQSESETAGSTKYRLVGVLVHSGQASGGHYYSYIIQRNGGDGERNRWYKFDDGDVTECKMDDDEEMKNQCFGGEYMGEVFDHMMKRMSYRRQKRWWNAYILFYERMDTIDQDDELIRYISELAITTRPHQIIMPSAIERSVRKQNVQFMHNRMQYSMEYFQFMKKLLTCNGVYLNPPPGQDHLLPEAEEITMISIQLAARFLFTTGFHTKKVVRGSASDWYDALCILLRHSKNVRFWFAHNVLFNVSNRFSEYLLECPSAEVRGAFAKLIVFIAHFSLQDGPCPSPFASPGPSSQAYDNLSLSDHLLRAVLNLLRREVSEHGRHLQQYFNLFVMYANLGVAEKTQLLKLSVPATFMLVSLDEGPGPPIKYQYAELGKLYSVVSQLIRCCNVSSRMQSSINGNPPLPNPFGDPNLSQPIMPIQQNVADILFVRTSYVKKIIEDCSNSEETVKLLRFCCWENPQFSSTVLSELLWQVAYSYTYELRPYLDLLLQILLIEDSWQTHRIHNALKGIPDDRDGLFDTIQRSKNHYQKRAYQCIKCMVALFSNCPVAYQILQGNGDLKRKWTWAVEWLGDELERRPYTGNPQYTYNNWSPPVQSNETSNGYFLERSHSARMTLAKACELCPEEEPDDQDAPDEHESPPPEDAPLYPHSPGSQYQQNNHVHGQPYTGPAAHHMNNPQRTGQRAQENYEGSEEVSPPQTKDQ
USP7, sequence (Q93009 whole entry, looked up): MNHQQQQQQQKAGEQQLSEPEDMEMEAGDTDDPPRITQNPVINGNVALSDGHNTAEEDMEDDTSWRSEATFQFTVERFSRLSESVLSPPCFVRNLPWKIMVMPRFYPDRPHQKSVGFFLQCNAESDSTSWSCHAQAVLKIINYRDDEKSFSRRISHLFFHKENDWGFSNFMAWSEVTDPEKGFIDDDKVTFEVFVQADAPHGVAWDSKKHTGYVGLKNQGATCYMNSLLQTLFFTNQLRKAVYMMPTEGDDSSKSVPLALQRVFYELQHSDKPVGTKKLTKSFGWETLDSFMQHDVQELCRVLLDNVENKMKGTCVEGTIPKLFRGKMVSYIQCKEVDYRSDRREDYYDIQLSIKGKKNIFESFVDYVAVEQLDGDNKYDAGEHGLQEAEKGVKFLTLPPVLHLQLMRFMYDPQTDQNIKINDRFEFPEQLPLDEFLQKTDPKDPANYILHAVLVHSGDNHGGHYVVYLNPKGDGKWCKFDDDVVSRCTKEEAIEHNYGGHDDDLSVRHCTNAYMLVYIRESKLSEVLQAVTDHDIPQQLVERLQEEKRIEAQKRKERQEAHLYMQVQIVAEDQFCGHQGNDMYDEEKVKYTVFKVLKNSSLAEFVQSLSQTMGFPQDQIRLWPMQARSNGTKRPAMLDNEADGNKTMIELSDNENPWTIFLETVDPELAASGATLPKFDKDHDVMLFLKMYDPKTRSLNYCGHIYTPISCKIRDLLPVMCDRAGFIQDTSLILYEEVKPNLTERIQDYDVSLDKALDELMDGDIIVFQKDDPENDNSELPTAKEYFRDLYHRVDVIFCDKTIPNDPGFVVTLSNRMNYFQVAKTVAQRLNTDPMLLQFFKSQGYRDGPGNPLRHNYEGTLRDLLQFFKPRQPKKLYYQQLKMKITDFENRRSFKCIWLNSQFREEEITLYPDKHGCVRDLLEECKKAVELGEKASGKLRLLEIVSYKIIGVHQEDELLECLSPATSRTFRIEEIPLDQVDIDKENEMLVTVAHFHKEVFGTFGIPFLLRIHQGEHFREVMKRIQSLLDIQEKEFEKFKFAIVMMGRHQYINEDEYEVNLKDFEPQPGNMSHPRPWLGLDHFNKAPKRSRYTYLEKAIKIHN
UniProt O00487, sequence (O00487 whole entry): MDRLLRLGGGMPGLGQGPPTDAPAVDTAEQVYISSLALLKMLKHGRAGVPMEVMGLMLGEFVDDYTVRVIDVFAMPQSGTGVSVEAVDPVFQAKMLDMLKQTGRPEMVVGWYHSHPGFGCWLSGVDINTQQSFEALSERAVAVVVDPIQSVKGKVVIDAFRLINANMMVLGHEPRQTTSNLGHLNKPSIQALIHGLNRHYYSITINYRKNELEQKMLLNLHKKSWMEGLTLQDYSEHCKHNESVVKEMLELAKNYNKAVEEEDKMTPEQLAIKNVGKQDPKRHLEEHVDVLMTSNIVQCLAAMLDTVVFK
USP46, sequence (P62068 whole entry): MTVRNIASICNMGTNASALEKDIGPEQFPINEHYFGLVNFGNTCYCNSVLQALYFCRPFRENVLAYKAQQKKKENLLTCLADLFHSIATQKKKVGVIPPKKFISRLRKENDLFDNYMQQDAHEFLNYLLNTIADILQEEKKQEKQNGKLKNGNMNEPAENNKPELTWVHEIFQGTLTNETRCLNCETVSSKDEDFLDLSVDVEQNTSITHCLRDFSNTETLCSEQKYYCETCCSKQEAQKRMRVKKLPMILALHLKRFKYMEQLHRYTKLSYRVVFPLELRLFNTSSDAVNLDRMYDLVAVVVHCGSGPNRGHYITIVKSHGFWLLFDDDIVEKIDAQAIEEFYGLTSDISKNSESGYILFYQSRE

Cl.O=C(CCl)N1CCC(n2nc3ccccc3n2)CC1
inactive: USP42 0.181 | USP46 -0.321 | USP47 -0.894 | USP48 -0.485 | USP5 -0.467 | USP54 -0.186 | USP8 -0.518 | USP9X -0.485 | UniProt O00487 -0.114
active: USP7 -1.88
